Here are results for 16 compounds from PubChem BioAssay (NCI).

This is part of a sample that, as a whole, favours compounds with a hit. Of some 83,000 tested, about 20% had one in any assay.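 A percent growth of 40 corresponds to 60% growth inhibition; 0 means no net growth; -100 means all cells died. Active threshold: below 10.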 Active and inactive are the calls of the source.

For this experiment, the system named is HL-60(TB) leukemia. Kind of experiment: NCI-60 one-dose screen, 48 h (100 = growth as untreated, 0 = no growth, -100 = all killed). The note with it: 10 µM unless noted.
With `O=C(/C=C/Nc1ccc2oc(=O)ccc2c1)c1cc2cc(Br)ccc2oc1=O`, the growth was 131% (inactive).

Turning to `Clc1cccc(-c2ccc(OCCCN3CCN(c4ccncc4)CC3)cc2)c1`, the growth was -53.9% (active).

With `COc1ccc(/C=C/c2nc3ccccc3c(=O)n2CC(=O)Nc2ccc(Cl)cc2)cc1`, the growth is 96.2% (inactive).

`S=C(NCCc1ccccc1)Nc1ccc(OCc2nc3ccccc3[nH]2)cc1`: the growth is 100% (inactive).

Take `Cc1sc(C(NC(=O)OCCn2c([N+](=O)[O-])cnc2C)C(F)(F)Cl)nc1-c1ccc(OC(F)(F)F)cc1` (stereo unspecified): the growth is -6.23% (active).

Consider `O=C(NNc1ccccc1)n1c(=O)c2ccccc2c(=O)n1-c1ccccc1`, for which the growth is 82.7% (inactive).

Consider `COc1ccc(N=Nc2c(N)nn3c(-c4cc5ccccc5oc4=O)ccnc23)cc1`, for which the growth was 73.9% (inactive).

`CN(C)CCn1c2ccccc2c2nc3cc(C(F)(F)F)ccc3nc21`: the growth is 24.7% (inactive).

As for `C=CCn1c(SCC(=O)Nc2ccc(C(=O)/C=C/c3ccccc3)cc2)nnc1-c1c[nH]c2ccccc12`, the growth was 32.4% (inactive).

As to `C#C[C@]1(O)CC[C@H]2[C@@H]3CC=C4c5sc(Nc6ccc(N(C)C)cc6)nc5CC[C@]4(C)[C@H]3CC[C@@]21C`, the growth was -26.1% (active).

With `COc1ccc(-c2cc(C(=O)OCc3ccc(Br)cc3)nn2-c2ccc(S(C)(=O)=O)cc2)cc1OC`, the growth was 83.6% (inactive).

In the case of `COc1ccccc1C(=O)NN1C(=O)/C(=C/C2=Cc3ccccc3OC2)SC1=S`, the growth was 97.2% (inactive).

Regarding `CC(=O)/C=C/c1cccc2c1C(=O)NC(C)(c1cc3cc(Br)ccc3oc1=O)N2` (stereo unspecified), the growth is -29.3% (active).

Regarding `COc1ccc(-c2nc(SCC(C)C)nc(NCCc3c[nH]c4ccccc34)c2C#N)cc1`, the growth was 63.2% (inactive).

For `CC1[C@H]2[C@H](C[C@H]3[C@@H]4CC=C5c6sc(Nc7ccccc7F)nc6CC[C@]5(C)[C@H]4CC[C@@]32C)O[C@]12CC[C@@H](C)CO2` (stereo partly specified), the growth is -41.9% (active).

In the case of `O=C(CSc1nc2ccccc2c(=O)n1-c1ccc(Cl)cc1)Nc1ccc(-c2nc3ccccc3[nH]2)cc1`, the growth was 44.4% (inactive).
